Data published in ChEMBL document CHEMBL4513216, “Probing the Open Global Health Chemical Diversity Library for Multistage-Active Starting Points for Next-Generation Antimalarials” (ACS Infect Dis, 2020).
In all, about 65,000 compounds went through this assay and about 2,100 (3.2%) showed an effect of 50% or more. The median lay at about -52%. This is one part of a sample in which strong results are shown more often than they occur.

System: Plasmodium falciparum
Experiment: Screen against P. falciparum Asexual Blood Stage (ABS), at 5uM
Assay type: functional, Dd2
Conditions: tested at 5 uM

Structure (SMILES) | INHIBITION
CCn1cc(CN2CCN(Cc3cc(C)cc(C)c3)C(=O)C2)cc1C#N | 68.4%
CN(C)c1ccccc1CN1CCCCC1CNS(C)(=O)=O (stereo not drawn) | 60.5%
COc1ccc(-c2csc3c2c(N)nc(=O)n3CC(N)=O)cc1 | -61.4%
CN(Cc1ccccc1)S(=O)(=O)N1C[C@H](C2CC2)[C@@H](N)C1 | 58%
CN1CCCCC1c1cncc(N2CCC(O)CC2)n1 (stereo not drawn) | -68.9%
Cc1cccc(C(C(=O)N(C)Cc2cc(C)no2)N(C)C)c1 (stereo not drawn) | 49.9%
CC(O)Cc1cn(CC2CCN(c3nccc4occc34)CC2)nn1 (stereo not drawn) | -39.4%
COc1ccc(-c2cnc(N)nc2C2CCCNC2)cc1 (stereo not drawn) | -91.8%
CC(Cn1ccnc1)NC(=O)C1(c2ccc(F)cc2)CC1 (stereo not drawn) | -96.5%
CCc1nc(C)sc1CNC1CCN(Cc2ccccc2)C1 (stereo not drawn) | -2.57%
O=C(c1ccsc1)N1C[C@@H]2CCN(c3cccnc3)C[C@@H]2C1 | -7.89%
NC(=O)c1cc(C2CCCN(CCc3ccc4c(c3)CCO4)C2)n[nH]1 (stereo not drawn) | -88.6%
COc1ccc2c(c1)C(=O)NC1(CC2)CCN(Cc2ccc(F)cc2)C1 (stereo not drawn) | 66.7%
O=C1NCC2(CCCN(Cc3ccc(F)cc3)C2)Oc2ccccc21 (stereo not drawn) | -41%
COc1ccc(C2CCCCCN2CCCNS(C)(=O)=O)cc1 (stereo not drawn) | 59.3%
CC1=C[C@@H](CC#N)[C@H](C(C)C)C[C@H]1CC(=O)N1CCN(C)CC1 | 44.5%
Cn1cnnc1CNC(=O)C1CCCN(Cc2cccc(F)c2)C1 (stereo not drawn) | -141%
Cc1cccc(C(C(=O)NC(C)(C)CN2CCCC2)N(C)C)c1 (stereo not drawn) | 38.5%
COC(=O)N1CCCCC1C(=O)N1CCN(c2cccnc2)CC1 (stereo not drawn) | -87.5%
COc1ccc(NC2(C(=O)N3CCn4cncc4C3)CCCC2)cc1 | -27.6%
O=C(CN1C=Nc2ccccc2S1(=O)=O)NCCCc1ccccc1 | -115%
CC1=C(c2ccc(Cl)cc2)S(=O)(=O)N=C1N1CCc2ccccc21 | -35.6%

Structure (SMILES) | INHIBITION
CN1CCN(c2cc(Sc3cccs3)nc(N)n2)CC1CCO (stereo not drawn) | -77.1%
CC1(C)CC(n2cc3nc(N4CCOCC4)[nH]cc-3c2=O)CC(C)(C)N1 | -53.2%
Cc1noc([C@@H]2CC[C@@H]3[C@@H](CCN3c3nnc(C)s3)O2)n1 | -97.1%
CCC(CN1CCCCC1)NC(=O)C1(c2ccc(F)cc2)CC1 (stereo not drawn) | 70%
CN(CC1CCN(CCO)CC1)CC(O)c1ccc(F)cc1 (stereo not drawn) | 69.1%
COc1ccccc1C(=O)N1CCNCC1C(N)=O (stereo not drawn) | -114%
Cc1cc2c(N)nc(=O)n(CC(=O)Nc3cccc(Cl)c3)c2s1 | -44.3%
Cc1cc(F)ccc1S(=O)(=O)N1CCN(C)c2ccncc21 | 22.6%
Cc1cc(CN(C)C(=O)C(c2ccccc2F)N(C)C)ccn1 (stereo not drawn) | -25.2%
c1ccc(Oc2cc(CNCC3CNc4ccnn4C3)ccn2)cc1 (stereo not drawn) | 53.3%
CC1CCC(n2cc3nc(N)[nH]cc-3c2=O)CC1 (stereo not drawn) | -68.9%
COCc1ccccc1CNCc1c(C(C)C)nn(C)c1N(C)C | 59.4%
CCCS(=O)(=O)N1CCC2(CC1)CN(CC1CCOC1)c1ccccc12 (stereo not drawn) | 50.8%
CCCNC(=O)C1CCCN(c2ccc3nncn3n2)C1 (stereo not drawn) | -47.2%
CN1[C@@H]2CC[C@H]1CN(c1nc(-c3ccncc3)nc3c1cnn3C)CC2 | -86.6%
Cc1nccn1CCCn1cncc1-c1ccc2c(c1)CC(C)N2C (stereo not drawn) | 49.8%
Cc1cccc(CN2CCCC3(Cc4ccccc4CNC3=O)C2)n1 (stereo not drawn) | -31.3%
CCOCC(=O)N1C[C@@H]2CC[C@H](Oc3ccccc3)[C@@H]2C1 | -68.1%
Cc1cnn(C2CCCN(C(=O)c3cccc4c3OCO4)C2)c1 (stereo not drawn) | -116%
C1CCC(NCCN2CCOCC2)C1 | -99.9%
CCOc1cc(C)nc(N2CCN(C(=O)C(C)NC(C)=O)CC2)n1 (stereo not drawn) | -92.3%
Cn1cc(N2CCC3(CCCN(Cc4ccc(F)cc4)C3)C2=O)cn1 (stereo not drawn) | -69.1%

Structure (SMILES) | INHIBITION
Cn1nccc1C(=O)N1CCCN(CCCc2ccccc2)CC1 | -14.1%
Cc1noc(C)c1CC(=O)N1CCc2sccc2C1 | -48.1%
COCCCN1CCN([C@@H]2c3ccccc3C3(CCNCC3)[C@H]2O)CC1 | -68.7%
Cc1cc(C)nc(N2CCCC(c3cccc(-n4ccnc4)n3)C2)n1 (stereo not drawn) | 66.3%
Cc1nnc(Nc2cccc(C3CCN(Cc4ncc[nH]4)CC3)n2)s1 | 31.6%
Cc1ccc2c(c1)C(NCc1ccccn1)CC2 (stereo not drawn) | 37.5%
O=C(c1ccccc1)N1CCCn2c(CN3CCCCC3)nnc2C1 | -94.3%
CC1(C)CC(N(Cc2ccccc2)Cc2cccnc2)CC(C)(C)N1 | 54.6%
CCc1ccc(NC(=O)CCN2CC(n3nc(C)cc3C)C2)cc1 | -12.9%
COc1cccc(CC(=O)N2CCCC2c2nc(C)c(C)c(O)n2)c1 (stereo not drawn) | -102%
COc1ccc(F)c(CN(CCCn2ccnc2)Cc2ccc(C)s2)c1 | 39.5%
Cc1cc2c(cc1NC(=O)NC(C)(C)C)OCO2 | -23.5%
CN(C)C(C(=O)NCC1(N(C)C)CCOCC1)c1ccccc1F (stereo not drawn) | -6.85%
NC(=O)C1CCN(c2nc3nccc(-c4ccccc4)c3c(=O)[nH]2)CC1 | -99.6%
Cc1cc(C(=O)N2CCCC(O)(CN3CCCC3)C2)ccc1Cl (stereo not drawn) | -21.4%
CNC(=O)c1ccc(CNc2ccncc2Cl)cc1 | -24.6%
CC(C)c1cccc(S(=O)(=O)NCCCN2CCC(O)CC2)c1 | 34.2%
Cc1ccc(CN2C[C@@H]3CCCO[C@@H]3[C@H](N(C)Cc3ccco3)C2)o1 | 39.7%
CC(C)n1nc(CN2CCCC2)c2c1CN(CC1CC1)CC2 | 55.7%
Cc1nc(OCC(=O)N2CCCC2)cc(-n2cccn2)n1 | -111%
Cc1cccc(COC[C@@]23CCC[C@@H]2CN(S(=O)(=O)N(C)C)C3)n1 | -12.3%
Cc1nn(C)c2nc(N(Cc3cnn(C)c3)C3CCCCC3)sc12 | 60%

Structure (SMILES) | INHIBITION
CC(C)NCC1(COc2ccccc2)C[C@@H](O)[C@@H](O)C1 (stereo partly drawn) | 60.4%
O=C(NCC1CC1)C1CCC2(CCN(C(=O)c3cnccn3)CC2)O1 (stereo not drawn) | -40.1%
COc1ccc([C@@H]2CN(Cc3ccncc3)C[C@H]2N(C)C)cc1 | -36.3%
COCCOCC(=O)Nc1ccnn1-c1ccc(Cl)cc1 | -100%
O=C1NC(c2cccnc2)=NC12CCN(CCCc1ccccc1)CC2 | -84.2%
CN1CC2(CCN(Cc3cccc(C#N)c3)CC2)CC1=O | -15.1%
COCC(=O)N1C[C@@H](CN2CCCN(C)CC2)[C@@H](CO)C1 | -37.6%
Clc1cc(NCc2nccs2)nc2[nH]ccc12 | -72%
Cc1nc(CO[C@@H]2CN(Cc3cnn(C)c3)[C@@H]3COC[C@@H]32)cs1 | -12.8%
CCN(C)c1cc(CNC(=O)CNC(=O)CC2CCCCC2)ccn1 | -24.9%
CC1CCCN(CCNC(=O)c2ccn(-c3ccc(F)cc3)n2)C1 (stereo not drawn) | 50.2%
COc1ccc(F)c(CN2CCCC(O)(CNCc3ncc[nH]3)C2=O)c1 (stereo not drawn) | -93.5%
CC(=O)Nc1nc2c(s1)C(C)(C)Nc1ccccc1S2 | -58.4%
CCN1CCN(S(=O)(=O)c2cc(C)c(C)cc2Br)CC1 | 28.4%
COc1c(CNC2CCOc3c(Cl)cccc32)c(C)nn1C (stereo not drawn) | 10.1%
CN1C(=O)CC(c2ccccc2)C12CCN(CC1CCOCC1)CC2 (stereo not drawn) | 36.1%
Cn1cc(CN2CCc3ccc(=O)n(CC4CC4)c3CC2)cn1 | -67.9%
Cc1nc(CNC2CCN(Cc3ccccc3)C2)sc1C (stereo not drawn) | 7.17%
CCc1nccn1C1CCCN(C(=O)c2cnn3cccnc23)C1 (stereo not drawn) | -64%
CN1CCN(C(=O)[C@H]2CC[C@@H]3[C@@H](CCN3Cc3ccsc3)O2)CC1 | -1.36%
Cc1nn(C)c(C)c1CNCc1cccnc1N1CCOCC1 | -43.9%
CCn1nc(C)c(CNC(=O)c2nnc3ccc(Cl)cc3n2)c1C | -2.95%

Structure (SMILES) | INHIBITION
CC(C)c1nn(C)c(N(C)C)c1CNCc1ccccc1CN(C)C | 59.5%
c1ccc(CN2CCC3(CC2)CCN(c2ccccn2)C3)nc1 | 3.14%
O=C(c1ccccn1)N1CCC2(COc3ncccc3S(=O)(=O)N2)C1 (stereo not drawn) | -69.3%
CC(NC(=O)Nc1ccc(-c2csnn2)cc1)C(=O)NC(C)(C)C (stereo not drawn) | -94.8%
CC(=O)N[C@@H]1CN(C2CCN(c3cccc(C)c3C)CC2)C[C@H]1C(C)C | 57.7%
NCC1Cc2cc(-c3cnccn3)cc(Cl)c2O1 (stereo not drawn) | -13.4%
CCC(O)(CNCc1ncc[nH]1)c1ccc(Br)cc1 (stereo not drawn) | 67.5%
CN(CCCc1cc(-c2ccc(F)cc2)n(C)n1)CC(=O)NC(N)=O | -152%
Cc1ccc(CNC(c2ccccc2)c2nccn2C)cc1 (stereo not drawn) | -267%
CCCc1cncnc1N1CCC(NCc2ccc(O)cc2)CC1 | 50.2%
COc1cc(C)sc1C(=O)NCCNc1ccccc1 | 18.7%
CCN1CCCC(O)(CN(C)Cc2ccc(C)o2)C1 (stereo not drawn) | 20.1%
FC(F)(F)c1cccc(OC2CCN(Cc3ncc[nH]3)CC2)c1 | -23%
Cc1nccc(-c2cccc(NCC(=O)N3CCCC(C)C3)c2)n1 (stereo not drawn) | -103%
CC(CN1CCC(c2ccccc2)CC1)n1cnc2ccccc21 (stereo not drawn) | 3.15%
COCC(=O)N1CCC2(CC1)CC(COC)N(Cc1ccccn1)C2 (stereo not drawn) | -56%
O=C1CC2(CCCNC2)C(=O)N1Cc1ccc(F)cc1 (stereo not drawn) | -26%
COCCN1C[C@@H]2CN(C(=O)CC3CC3)C[C@@H]2C1=O | 53.5%
COCC(NC(=O)c1cn(-c2cccc(Cl)c2F)nn1)C1CC1 (stereo not drawn) | -24.2%
Cn1cc(CNCCc2nccs2)c(-c2cccnc2)n1 | 1.56%
